Assay outcomes deposited in PubChem BioAssay by National Center for Advancing Translational Sciences (NCATS).
Hits are enriched below; roughly 11% of the tested compounds scored in any of these assays.
NIH3T3 tox: kills NIH 3T3 cells; NIH 3T3 viability, CellTiter-Glo ATP luminescence, 48-72 h; Potency, µM (top dose mostly 96.7 µM), usual class: inhibitors; actives 4.3% (n = 94,000); AID 1345082; further: nearly all actives have a fitted effect of over 55% in size
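Mouse fibroblast NIH 3T3 cells, 400 per well, received compound via pintool and were incubated for 48 or 72 hr prior to CellTiter-Glo ATP luminescence measurement.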
FLuc inh-1: blocks purified firefly luciferase enzyme activity. P08659. actives 2.5% (n = 76,000). Potency, µM (titrated, usually from 115 µM), most hits filed as inhibitors. purified P. pyralis luciferase, luminescence, biochemical; further: nearly all actives have a fitted effect of over 65% in size
Target sequence (P08659 whole entry, looked up): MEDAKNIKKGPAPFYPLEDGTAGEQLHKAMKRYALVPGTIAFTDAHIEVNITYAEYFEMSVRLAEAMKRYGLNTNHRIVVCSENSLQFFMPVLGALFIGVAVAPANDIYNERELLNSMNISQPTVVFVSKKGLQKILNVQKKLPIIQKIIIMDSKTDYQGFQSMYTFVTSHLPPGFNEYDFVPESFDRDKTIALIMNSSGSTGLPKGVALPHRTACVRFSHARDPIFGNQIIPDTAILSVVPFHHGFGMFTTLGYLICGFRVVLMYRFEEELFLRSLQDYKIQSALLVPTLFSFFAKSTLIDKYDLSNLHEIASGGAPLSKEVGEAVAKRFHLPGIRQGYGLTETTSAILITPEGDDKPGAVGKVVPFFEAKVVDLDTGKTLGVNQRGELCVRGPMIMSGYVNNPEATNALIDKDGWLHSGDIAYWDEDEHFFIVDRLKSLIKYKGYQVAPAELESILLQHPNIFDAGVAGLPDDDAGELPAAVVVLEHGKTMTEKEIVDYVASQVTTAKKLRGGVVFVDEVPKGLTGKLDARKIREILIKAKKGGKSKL
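FLuc 10nM, D-luciferin 10uM, ATP 10uM, Mg acetate 10mM, Tris acetate pH 7.5, Tween/BSA; cpd qHTS; enzyme added last; CCD luminescence.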
HEK293 tox: kills HEK 293 cells; HEK 293 viability, ATP luminescence (CellTiter-Glo), 48-72 h; Potency, µM (highest dose often 115 µM), usual class: inhibitors; actives 6.6% (n = 94,000); AID 1345083; further: nearly all actives have a fitted effect of over 60% in size
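Luminescence from cellular ATP, measured with CellTiter-Glo, indicates HEK 293 viability. Cells plated at 250 cells/well are treated with compound for 48 or 72 hr at 37 degree Celsius before reagent addition.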
NPR1 antag: antagonists of human natriuretic peptide receptor Npr1; P16066; HEK293 hNpr1 GloSensor cGMP, ANP-stimulated luminescence; Potency, µM (doses to about 46.3 µM), most hits filed as inhibitors; actives 1.6% (n = 76,000); AID 1347048; calls by dose curve; further: nearly all actives have a fitted effect of over 60% in size
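Compound pre-incubated 30 min at room temperature on GloSensor-loaded HEK293 cells stably carrying hNpr1 and the pGS-40F cGMP biosensor. Stimulation uses hNppA at 0.1 nM final; luminescence is taken at baseline and 20 min post-agonist.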
FLuc SDR no ATP: binders stabilizing firefly luciferase, without ATP; shares compounds with FLuc inh-1; Purified FLuc-C-HiBiT, Nano-Glo HiBiT luminescence, no ATP; Potency, µM (titrated, usually from 32.7 µM), most hits filed as activators; actives 7.8% (n = 1,300); AID 1963318; further: nearly all actives have a fitted effect of over 55% in size
FLuc SDR ATP: firefly luciferase binding stabilization, ATP added | Potency, µM (highest dose often 32.7 µM), most hits filed as activators | purified FLuc-C-HiBiT + ATP, HiBiT complementation luminescence | shares compounds with FLuc inh-1 | AID 1963319 | actives 8.7% (n = 1,300);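 further: signal reports ligand binding via conformational change of the enzyme rather than luciferase catalysis; nearly all actives have a fitted effect of over 55% in size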
FLuc inh-2: blocks firefly luciferase enzymatic activity; AID 1963320; purified FLuc-C-HiBiT enzyme, luciferin luminescence; shares compounds with FLuc inh-1; actives 42% (n = 1,300); Potency, µM (highest dose often 32.7 µM), actives largely listed as inhibitors; further: nearly all actives have a fitted effect of over 70% in size
Numbers stand for hits; 0 = inactive; ? = inconclusive; - = not tested or not shown; [ ] = remark or other dose. Unless noted, the call rests on the fitted dose curve; in most records, active means well fitted curve in the direction sought with a large enough effect; inconclusive means small, poorly fitted or top-dose-only effect, or another doubt; inactive means no such curve, though single readings can be large; an effect the other way counts as inactive or inconclusive.

SMILES	NIH3T3 tox	FLuc inh-1	HEK293 tox	NPR1 antag	FLuc SDR no ATP	FLuc SDR ATP	FLuc inh-2
O=C(Nc1ccccc1)c1nc2c(o1)CCN(Cc1cccnc1)CC2	?	0.355µM	79.4µM	17.8µM	?	?	5.7µM
CC(C)c1ccc(N2C(=S)N[C@H]3[C@@H](O)[C@H](O)C[C@@H](C(=O)N(C)Cc4ccccc4)[C@H]32)cc1	35µM	3.2µM	40µM	0	0	11µM	11µM
Cc1c(-c2ccccc2F)[nH]c2ccc(CNC(=O)CCc3cc(=O)[nH]o3)cc12	?	2.8µM	0	0	0	0	9.9µM
Cc1noc(C)c1-c1cn(CCNS(=O)(=O)c2ccc(Cl)cc2)nn1	0	0	0	0	-	-	-
O=C(Nc1ccc2c(c1)OCCO2)N1CCC(c2nc(C3CCOCC3)no2)CC1	0	10µM	0	0	0	0	?
Cc1ccc(C(=O)COC(=O)c2cc(-c3cccs3)nc3ccccc23)cc1	-	-	-	-	0	0	?
Oc1cc(-c2nc3ccccc3s2)cc2c1OCCN(Cc1cccn1-c1ccccn1)C2	-	-	-	-	0	0	0
Cc1ccc(C(=O)N2CCC(C(=O)N3CCC(c4nc5ncccc5[nH]4)C3)CC2)cc1 (stereo not drawn)	0	-	0	-	-	-	-
Cc1c(-c2ccccc2F)[nH]c2ccc(CNC(=O)CC3CCC(=O)N3)cc12 (stereo not drawn)	0	10µM	35µM	0	?	0	9.9µM
O=C(COc1ccccc1Cl)Nc1ccc(-c2nc3ccccc3s2)cc1	-	-	-	-	0	0	0
COc1ccc(-c2noc([C@@H]3Cc4nc[nH]c4CN3C(=O)Nc3ccc(Cl)cc3)n2)cc1	?	12.6µM	?	0	0	0	0
COC(=O)NC1CCCN(Cc2ccc(-c3cc(C)cc(C)c3)cc2)C1 (stereo not drawn)	45µM	-	40µM	-	-	-	-
O=C(Nc1cccc(Cl)c1)c1cc(-c2ccc3c(c2)OCCO3)on1	-	-	-	-	?	?	0.62µM
COc1ccc(OCC2(C)COc3ccc(C(=O)NCc4ccco4)cc3N2)cc1 (stereo not drawn)	?	0	?	?	-	-	-
Cc1ccc(-c2nc(C(=O)N3CCN(c4ccccc4)CC3)no2)cc1	?	12.6µM	?	0	0	0	?
CCOc1ccc(-c2cc(CCCC(=O)NCCc3ccc(OC)c(OC)c3)no2)cc1	-	-	-	-	0	?	?
COc1ccc(CNC(=O)C[C@@H]2C[C@@H](C(C)C)[C@H](CNC(=O)c3cccnc3)C=C2C)cc1	?	14µM	?	0	0	0	0
O=S(=O)(c1cccc(Cl)c1)n1c(/C=C/c2ccccc2Cl)nc2ccccc21	-	-	-	-	1.6µM	?	0.18µM
Cc1cccc(NC(=O)c2c(N)sc3c2CCC(C)C3)c1 (stereo not drawn)	-	-	-	-	0	0	?
Cc1ccc(-c2noc(-c3ccccc3Br)n2)cc1	-	-	-	-	?	?	1.57µM
CCOc1ccccc1CNC(=O)C1CCN(C(=O)c2ncn3c2COC(c2ccccc2)C3)CC1 (stereo not drawn)	0	4µM	0	0	0	2.2µM	3.1µM
CCOc1ncccc1C(=O)OCC(=O)Nc1ccc(-c2nc3ccc(C)cc3s2)cc1	-	-	-	-	0	0	?
O=C(NC1CCCN(c2cc(-c3ccccc3)[nH]n2)C1)c1ccc(F)cc1Cl (stereo not drawn)	?	?	?	0	-	-	-
CCOc1cc2c(cn1)NCCN(Cc1ccccc1O)C2	0	0	?	0	-	-	-
Cc1cccc(NC(=O)c2cc(-c3ccc4c(c3)OCCO4)on2)c1	-	-	-	-	5µM	?	0.44µM
SMILES	NIH3T3 tox	FLuc inh-1	HEK293 tox	NPR1 antag	FLuc SDR no ATP	FLuc SDR ATP	FLuc inh-2
O=C(Nc1ccc2c(c1)OCCO2)C1CN(S(=O)(=O)C2CC2)CC12CCCCC2 (stereo not drawn)	0	1.1µM	?	?	?	?	4.4µM
OC1CCCN(c2ccc(-c3nc(-c4cccc(C(F)(F)F)c4)no3)cn2)C1 (stereo not drawn)	?	1.6µM	?	10µM	0	0	?
O=c1cc(N2CCOCC2)oc2c(-c3ccccc3Oc3ccccc3)nccc12	?	0	?	0	-	-	-
C=CCCC(=O)N1[C@@H](c2ccco2)[C@@H](C(=O)OCC)C[C@]12CCCCN(CCOC)C2=O	0	-	?	-	-	-	-
O=C(NCc1ccc(F)cc1Cl)C1CCN(C(=O)c2ncn3c2COC(c2ccccc2)C3)CC1 (stereo not drawn)	0	13µM	0	0	0	?	?
O=C(NCc1cccc(Cl)c1)C1CCCN(c2nn3cc(-c4ccc(F)cc4)nc3s2)C1 (stereo not drawn)	-	-	-	-	0	?	?
Cn1nc(C2CC2)n(C2CCN(C(=O)CCCc3ccccc3)CC2)c1=O	0	-	0	-	-	-	-
COc1cccc([S+](=O)([O-])N2CCCC2C(=O)N2CCC(N3CCCC3=O)CC2)c1 (stereo not drawn)	0	-	0	-	-	-	-
CN1CCN(C(=O)C2CN(c3ccnc4ccnn34)C2)CC1	0	-	0	-	-	-	-
OC(c1nc(Nc2ccc(N3CCOCC3)cc2)n[nH]1)C1CC1 (stereo not drawn)	?	0	?	0	-	-	-
O=C(NC1CC1)c1ccc2oc(-c3ccncc3Cl)nc2c1	0	-	0	-	-	-	-
c1ccc(Nc2cc3c(cn2)CN(CC2CCOC2)CCN3)cc1 (stereo not drawn)	-	-	-	-	0	0	?
O=C(c1ccoc1)N1CCCN(CCc2ccccc2)c2ccccc21	?	0	?	0	-	-	-
O=C(Nc1ccccc1-c1nc2ccccc2s1)c1ccccc1F	-	-	-	-	0	0	0
COc1ccc(CN(C(=O)c2cc3ccccc3oc2=O)C2CCS(=O)(=O)C2)cc1OC (stereo not drawn)	-	-	-	-	0	?	0
Nc1nc2c(ncn2COCCO)c(=O)[nH]1	-	-	-	-	0	0	0
COc1cccc(-c2noc(-c3ccc(N4CCCC(CO)C4)nc3)n2)c1OC (stereo not drawn)	?	1.8µM	?	0	?	?	2.8µM
CN(Cc1ccccc1)C(=O)[C@H]1C[C@@H](O)[C@H](O)[C@@H]2N=C(Nc3ccc(Cl)cc3)S[C@@H]21	0	0	0	0	-	-	-
Cc1ccc(Cn2cc(-c3ccncc3)cc2C(=O)O)cc1	?	0	0	0	0	0	0
O=C(CCC1CCCC1)NCc1nnc2c(-c3nc(C4CC4)no3)cccn12	0	0	0	0	-	-	-
Clc1ccc2c(c1)-n1cc(-c3ccccc3)nc1CO2	-	-	-	-	0	0	0
Cc1noc(C)c1CN1CCc2nc(C(=O)Nc3ccccc3)oc2CC1	?	11.2µM	?	17.8µM	0	0	0
O=c1n(CCN2CCCC(N[S+](=O)([O-])c3cccc(C(F)(F)F)c3)C2)nc2n1CCCC2 (stereo not drawn)	0	-	0	-	-	-	-
O=C(NCc1ccc(Cl)cc1)c1ccc2nnc(Cc3ccco3)n2c1	?	-	0	-	-	-	-
C#CCNC(=O)c1nc(-c2ccccc2)c2ccccn12	?	0	?	0	-	-	-
COc1ccc(CN2CC3(CCN(C(=O)c4ccc(F)c(Cl)c4)CC3)C2=O)cc1	?	0	?	0	-	-	-
CN(C)c1ccc(CN2CCC3(CC2)CC(=O)c2ccc(Cl)cc2O3)cc1	?	0	?	0	-	-	-
Cc1ccc(OCc2nc(C3CCCCN3C(=O)NCc3ccc(F)cc3)no2)cc1 (stereo not drawn)	?	0	?	0	-	-	-
